High-throughput results: PubChem BioAssay, several laboratories
Mtb RmlCD inh = blocks M. tuberculosis RmlC and RmlD coupled enzymes; inhibition, % at 3.6 µM; 0.03% of 160,000 active; RmlC+RmlD coupled enzyme assay, percent inhibition; primary screen in compound mixtures; in the data active = inhibition mostly above about 34%, no sharp cut-off
Target sequence (P9WH09 whole entry, looked up): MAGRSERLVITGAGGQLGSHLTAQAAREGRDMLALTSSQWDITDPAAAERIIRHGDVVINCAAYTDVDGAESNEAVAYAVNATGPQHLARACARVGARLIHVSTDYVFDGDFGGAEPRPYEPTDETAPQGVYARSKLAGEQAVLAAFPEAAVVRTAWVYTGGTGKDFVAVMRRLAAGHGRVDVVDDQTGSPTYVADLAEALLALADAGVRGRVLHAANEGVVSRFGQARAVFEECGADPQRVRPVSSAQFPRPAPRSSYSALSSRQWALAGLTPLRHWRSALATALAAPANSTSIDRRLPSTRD
Target sequence (P9WH11 whole entry, looked up): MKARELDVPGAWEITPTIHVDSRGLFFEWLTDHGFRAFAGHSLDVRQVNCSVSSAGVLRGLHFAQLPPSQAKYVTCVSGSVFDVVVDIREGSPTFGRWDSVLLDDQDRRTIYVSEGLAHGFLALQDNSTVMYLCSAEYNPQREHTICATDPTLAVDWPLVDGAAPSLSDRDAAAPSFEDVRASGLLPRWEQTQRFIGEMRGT
YopH PTP inh = YopH (Yersinia) phosphatase inhibition | fluorescence Ex485/Em525 | inhibition, % (no concentration beside the values) | 0.16% of 140,000 active; in the data active = inhibition above about 50%
Starred values were filed as active, the others as inactive; / = not tested or not shown. The full list was thinned out, with hits kept by preference.

SMILES	Mtb RmlCD inh	YopH PTP inh
CCNc1nc2c(c(=O)[nH]c(=O)n2C)n1Cc1ccc(F)cc1	-8	-14
CCNC(=O)c1cc2c(=O)n3cccc(C)c3nc2n(Cc2ccc(C)cc2)c1=N	57*	-30
COc1cccc(-c2nc(CS(=O)(=O)CC(=O)N3CCN(C)CC3)c(C)o2)c1	-11	-9
COc1cc(NC(=O)[C@@H](NC(=O)c2ccco2)C(C)C)c(OC)cc1NC(=O)c1ccccc1	6	/
Cc1ccc(S(=O)(=O)/N=C2/C=C(Sc3ncn[nH]3)C(=O)c3ccccc32)c(C)c1	-13	101*
CCOC(=O)C1=C(C)NC2(O)c3ccccc3C(=O)C12O (stereo not drawn)	10	68*
O=C(COc1ccccc1-c1ccccc1)N/N=C/c1ccccn1	9	/
C=CCn1c(-c2cc(OC)c(OC)c(OC)c2)n[nH]c1=S	6	2
CCOC(=O)CNc1c(-c2ccc(Cl)cc2)nc2cnccn12	/	-12
CCOC(=O)N1CCN(c2cc(NCCC(=O)O)c3c4c(onc24)-c2ccccc2C3=O)CC1	9	87*
COc1ccc2c(c1)c(=O)cc(C)n2CC(=O)NCc1ccco1	/	93*
COCCOC(=O)C1=C(C)NC2(O)c3ccccc3C(=O)C12O (stereo not drawn)	-3	/
CN(C)c1cccc(C(=O)OCc2cc(=O)oc3cc(O)ccc23)c1	11	10
COc1ccc(NCc2ccc([N+](=O)[O-])s2)cc1	-9	48
CC(/C=C/c1ccccc1)=N/NC(=O)Cn1nnc(N)n1	-9	/
COc1ccc(/C=N/NC(=O)C(C)n2cnc3ccccc3c2=O)cc1OC (stereo not drawn)	/	67*
Cc1ccc(NC2=C(NCCO)C(=O)c3ccccc3C2=O)cc1	-2	89*
COc1ccc(N2C(=O)[C@@H]3[C@H](C2=O)[C@H]2c4ccccc4C=CN2[C@@H]3C(=O)Nc2ccccc2)cc1	11	5
Cc1ccc(N2C(=O)[C@@H]3[C@H](C2=O)C2c4ccccc4C=CN2[C@@H]3C(=O)c2ccco2)cc1 (stereo partly drawn)	9	92*
Cc1cccc(NC(=O)c2csnn2)n1	7	/
COC(=O)CC/C(O)=C1\C(=O)CC(C)(C)CC1=NCc1nc2ccccc2[nH]1	-2	/
CCOC(=O)CC(=O)CSc1nc(CC)c(C)cc1C#N	36*	/
COc1ccc(N2CCN(Cc3cc(=O)oc4cc(-c5ccccc5)c(O)cc34)CC2)cc1	/	0
CS(=O)(=O)n1nc(-c2ccc(Cl)cc2)nc1N	8	/
Nc1cccc(C2=Nc3cccc4cccc(c34)N2)c1	9	62*
SMILES	Mtb RmlCD inh	YopH PTP inh
CC(=O)NC(=S)Nc1ccc2oc(=O)ccc2c1	2	/
CCN(CC)c1ccc(/C=N/Nc2cccc(C)c2)c(O)c1	-10	58*
O=C(OCC#CCSc1nnc(-c2ccc([N+](=O)[O-])cc2)o1)c1cccs1	/	3
CCOCCCn1c(C)nc2c(c1=O)c1nc3ccccc3nc1n2CCC1=CCCCC1	1	-11
CN(CC(=O)N1CCCc2c1c(=O)oc1ccc(O)cc21)Cc1ccccc1	30	51*
O=C1CCCCC1c1cccc2ccccc12 (stereo not drawn)	8	-27
Cc1ccc(C(c2nnnn2C2CCCC2)N2c3ccccc3CC2C)cc1 (stereo not drawn)	/	-33
COc1ccc(C(=O)OC2CCN(C)CC2)cc1	/	3
COc1ccc2cc(-c3cc(C(=O)OCC(=O)NC4CCS(=O)(=O)C4)c4ccccc4n3)ccc2c1 (stereo not drawn)	-8	97*
CC(=O)[C@@H]1[C@@H]2C(=O)N(Cc3ccccc3)C(=O)[C@@H]2C2c3ccccc3C=CN21 (stereo partly drawn)	100	35
N#CC1=C(N)OC2=C(C(=O)CCC2)[C@]12C(=O)N(CC(N)=O)c1ccccc12	/	-50
COc1ccc(CC(=O)NNS(=O)(=O)c2ccccc2)cc1OC	4	/
Cc1cc(C)cc(NC(=O)COc2ccc(C(=S)N3CCOCC3)cc2)c1	5	/
O=C(NCc1ccc(OC(F)(F)F)cc1)C1CC(c2c(Cl)cccc2Cl)=NO1 (stereo not drawn)	10	-3
